Sampled rows, rich in hits. Any-hit rate of the full collection: about 4%.
Bst PK mod: Pyruvate Kinase | purified pyruvate kinase, luminescence ATP production; ribose 5-phosphate activator present at AC10 | 51,000 tested, 1.2% active | AID 361, 2006 | Potency, µM; in the data active = potency below about 11 µM; inconclusive = mostly about 12 µM to 25 µM;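 the screen sought inhibitors and activators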;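 also: scaled between full activation by ribose 5 phosphate and full inhibition by luteolin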
GBA activity: Glucocerebrosidase | purified enzyme, resorufin glucoside fluorescence (screen aimed at inhibitors), 20 min | Potency, µM | 48,000 tested, 1.1% active | AID 360, 2006; in the data active = potency below about 15 µM; inconclusive = mostly about 16 µM to 33 µM;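 also: the screen sought inhibitors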
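Normal human glucocerebrosidase (0.2 nM final) was assayed with resorufin β-D-glucopyranoside (30 uM final) in 50mM citric acid/KH2PO4, 10mM sodium taurocholate, 0.01% tween-20, pH 5.9. Compounds were titrated; fluorescence (Ex 548, Em 600) read after 20 min at RT.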
TSHR ag: qHTS Assay for Agonists of the Thyroid Stimulating Hormone Receptor; Potency, µM (doses to about 57.1 µM), for inactives: at the top dose activation, hits mostly activators; HEK293-CNG-TSHR cells (CNG channel as cAMP sensor), membrane potential dye, cAMP; Thyrotropin receptor (Homo sapiens), P16473; 73,000 tested, 0.48% active; active = well fitted activation curve with a large enough effect in the main read-out, with a control signal flat, not every such curve was filed as active; inconclusive = small, poorly fitted or top-dose-only effect, or a change in a side signal; inactive = no such curve, though single readings can be large or run the other way; % of control where 0% means no effect;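 also: the control signal comes from parental cells without the receptor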
Target sequence (P16473 whole entry, looked up): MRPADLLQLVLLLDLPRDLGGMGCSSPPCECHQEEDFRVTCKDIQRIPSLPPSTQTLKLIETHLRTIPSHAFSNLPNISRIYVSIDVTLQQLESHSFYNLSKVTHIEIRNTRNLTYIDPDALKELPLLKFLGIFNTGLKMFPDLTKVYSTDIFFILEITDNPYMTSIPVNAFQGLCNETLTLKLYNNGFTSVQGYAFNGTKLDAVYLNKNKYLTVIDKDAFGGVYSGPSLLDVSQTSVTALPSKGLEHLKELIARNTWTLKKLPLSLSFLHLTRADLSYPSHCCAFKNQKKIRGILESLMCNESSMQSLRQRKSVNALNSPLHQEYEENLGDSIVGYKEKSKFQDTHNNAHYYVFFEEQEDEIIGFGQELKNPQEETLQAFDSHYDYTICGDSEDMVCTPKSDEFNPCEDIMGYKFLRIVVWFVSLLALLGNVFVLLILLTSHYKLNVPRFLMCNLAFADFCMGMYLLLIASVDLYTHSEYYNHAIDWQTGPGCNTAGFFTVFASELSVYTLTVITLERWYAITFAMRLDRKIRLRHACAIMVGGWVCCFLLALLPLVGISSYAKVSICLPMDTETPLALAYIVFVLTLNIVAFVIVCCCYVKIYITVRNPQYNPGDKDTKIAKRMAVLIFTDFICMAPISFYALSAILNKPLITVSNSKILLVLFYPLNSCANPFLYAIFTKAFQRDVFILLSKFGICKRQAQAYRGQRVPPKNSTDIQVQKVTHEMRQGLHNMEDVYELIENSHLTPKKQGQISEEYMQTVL
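HEK 293 cells stably expressing TSHR and a cAMP-gated CNG channel; parental CNG-only cells as counterscreen. Cells preloaded 60 min with membrane potential dye plus 100 uM RO 20-1724, then compound 30 min; fluorescence read at 590 nm.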
HEK293 cAMP ctrl: qHTS Assay for Agonists of the Thyroid Stimulating Hormone Receptor: Activators of Intracellular cAMP Concentrations in Parental HEK 293 | parental HEK293 CNG cAMP sensor, membrane potential fluorescence | Potency, µM (titrated, usually from 57.1 µM), without a hit: at the highest dose activation, usual class: activators | 73,000 tested, 2.5% active | AID 938, 2007; active = well fitted activation curve with a large enough effect; inconclusive = small, poorly fitted or top-dose-only effect; inactive = no such curve, though single readings can be large or run the other way; also: % of control where 0% means no effect; nearly all actives have a fitted effect of over 55% in size
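Parental HEK 293 cells stably expressing a modified CNG channel (no TSHR) report cAMP rise as membrane depolarization. Membrane potential dye with 100 uM RO 20-1724 was loaded for 60 min at room temperature, then compound added for 30 min; fluorescence read at 590 nm.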
Active calls of the source: *; i = inactive; ? = inconclusive; / = no result shown; ! = not confirmed by another sample; [ ] = another dose, or the depositor's remark. Potency is read from the fitted curve at half-maximal effect.

SMILES | Bst PK mod | GBA activity | TSHR ag | HEK293 cAMP ctrl
COc1ccc(-c2cc(-c3cc(F)ccc3O)[nH]n2)cc1OC | 9.6* | >77 | 8%[11.4 µM] | -7%
CSCC[C@@H]1NC(=O)C/C=C\[C@@H](C)COC(=O)[C@@H](CCSC)NC(=O)C/C=C\[C@@H](C)COC1=O | / | / | -8%[11.4 µM] | 0%[11.4 µM]
N#CCCn1c(=O)c(-c2ccc(Cl)cc2)nc2cnc(Oc3cccc(Cl)c3)nc21 | / | / | 3% | 14%
Oc1cc(O)c2c(c1)O[C@H](c1ccc(O)c(O)c1)[C@@H](O)[C@@H]2c1c(O)cc(O)c2c1O[C@@H](c1ccc(O)c(O)c1)[C@H](O)C2 | / | / | -4%[11.4 µM] | 13%[11.4 µM]
Cc1cc(N2CCN(c3ccccc3)CC2)n2nnnc2n1 | >57 | >77 | -5% | 2%
O=C(Nc1ccccc1)NC1(C(=O)NCc2ccc3c(c2)OCO3)CCCCC1 | >57 | >77 | 17% | 6%
O=C(CN1C(=O)c2ccccc2C1=O)Nc1ccc(S(=O)(=O)NCC2CCCO2)cc1 (stereo unspecified) | >57 | >77 | -22% | 7%
COc1ccc(-c2nnc3sc(COc4ccccc4)nn23)cc1 | >11 | / | / | /
COc1cc(CO)cc(Br)c1OCC(=O)O | / | / | 25µM* | 13%
CN1/C(=C\C(=O)c2cccs2)Sc2ccccc21 | 6.6* | >77 | ? | ?
N#Cc1ccc2ccn(CC(=O)NC3CCCCC3)c2c1 | >57 | >77 | ? | 16µM*
COCCNC(=O)c1sc2nc(-c3ccccc3)cn2c1C | / | >77 | 10% | 9%
CCOc1ccc(NC(=O)Cn2nnc(-c3ccccc3F)n2)cc1 | >57 | >77 | 7% | 11%
CCSc1oc(-c2ccco2)nc1S(=O)(=O)c1ccccc1 | >57 | >77 | 9%[11.4 µM] | 20%
CCc1ccc(CNc2ccc(O)cc2)cc1 | / | 11* | -8% | -18%
CCc1nnc(NC(=O)CSc2nnc(-c3ccccc3OC)n2-c2ccccc2)s1 | >57 | >77 | ? | 10µM*
CC1=C(C(=O)OCc2ccccc2)C(c2cccc([N+](=O)[O-])c2)NC(=O)N1CCCCCC(=O)O (stereo unspecified) | / | / | 0% | 12%
CCOC(=O)c1ccc(Oc2nc(NC(C)(C)C)nc(N(C)C)n2)cc1 | >57 | / | ? | 25µM*
C=CCn1c(SC(C)C(=O)NCc2ccc3c(c2)OCO3)nnc1C1CCCCC1 (stereo unspecified) | >57 | >77 | ? | 2.5µM*
CC1CCc2sc3c(c2C1)c1ncnn1c(=O)n3CC(=O)c1ccc(Br)cc1 (stereo unspecified) | >57 | >77 | ? | 16µM*
N[C@@H](CC1=CS(=O)(=O)c2ccc(Cl)cc21)C(=O)O | / | / | 3%[11.4 µM] | -9%[11.4 µM]
CCC/C=C(\CCC)C(NC(=O)c1cccs1)c1ccc(C(=O)OC)cc1 (stereo unspecified) | / | / | ? | 13µM*
Nc1nc(Nc2cccc3ccccc23)nc(C2CCCC2=O)n1 (stereo unspecified) | / | 1.5* | 7% | 17%
Cc1cccc(-n2nnnc2SCn2nnc3ccccc3c2=O)c1 | >57 | >77 | ? | 25µM*
COc1ccc(-c2csc(N3CCN(C(=O)c4ccco4)CC3)n2)cc1 | / | / | 6% | 4%
SMILES | Bst PK mod | GBA activity | TSHR ag | HEK293 cAMP ctrl
O=C(CN1CCc2ccccc2C1)N1CCN(S(=O)(=O)c2ccccc2)CC1 | >57 | >77 | 17%[11.4 µM] | 8%
COc1ccc2c(c1)Cc1cc(N=[N+]([O-])c3ccc4c(c3)Cc3cc(OC)ccc3-4)ccc1-2 | / | / | -2%[11.4 µM] | 4%[11.4 µM]
COC(=O)[C@@H](NC(=O)c1cc(-c2ccccc2)nc2ccccc12)c1ccccc1 | / | / | ? | 3.2µM*
C[N+](C)(N)CCC[N+](C)(C)N | / | / | 4%[11.4 µM] | 2%[11.4 µM]
Cc1ccc(-n2nc(C(=O)NCc3ccco3)c3c4ccccc4n(C)c3c2=O)cc1 | >57 | >77 | ? | 4µM*
CC(=O)N1CCC2(CCCN(c3ccccc3)C2)CC1 | / | / | 6% | 8%
CC(C)COc1ccc(-c2nnc(-c3ccncc3)o2)cc1 | 2.3* | >77 | ? | ?
Oc1ccccc1-c1cc(-c2ccc3c(c2)OCCO3)n[nH]1 | 1.9* | >77 | 0% | 0%
COC(=O)[C@@H]1O[C@@H](SCCN)[C@@H](O)[C@H](O)[C@H]1O | / | / | 12%[11.4 µM] | -4%[11.4 µM]
Fc1cccc(Cl)c1CSc1nnc(COc2cccc3cccnc23)o1 | ? | >77 | ? | 25µM*
COc1cccc(Cn2c(=O)c(C)nc3cnc(Nc4ccccc4)nc32)c1 | / | / | / | 16%
Brc1ccc(C2=Nn3c(nnc3-c3n[nH]c4c3CCC4)SC2)cc1 | >57 | ? | ? | 13µM*
O=C(Nc1cccc(-c2cn3cccnc3n2)c1)c1ccc(Br)o1 | >57 | 6.6* | 15% | 28%
O=C1[C@@H]2[C@H]3[C@H](O)[C@H](O)C/C(=N/OC[C@@H](O)COCc4ccco4)[C@H]3CC[C@H]2C(=O)N1c1ccc(F)cc1F | / | / | -1%[11.4 µM] | -3%[11.4 µM]
COc1cc2ccc([C@H](C)NCC#N)cc2cc1OC | / | / | 3%[11.4 µM] | -1%[11.4 µM]
CCN1CCN(c2ccc(NC(=O)c3cccc4ncccc34)cc2)CC1 | >57 | 8.7* | 0%[11.4 µM] | 0%
CC(C)CCNC(=O)C(c1ccco1)N(Cc1cccs1)C(=O)Cn1nnc2ccccc21 (stereo unspecified) | >57 | / | ? | 6.3µM*
O=C(Nc1ccccc1)OC[C@H](CN1CCCCC1)OC(=O)Nc1ccccc1 | / | / | -14%[25.6 µM] | 3%[25.6 µM]
Cc1ccc(-n2nnc3c(=O)n(CC(=O)OCc4ccccc4)cnc32)cc1 | / | / | ? | 25µM*
O=C(COc1ccccc1O)Nc1ccccc1Cl | / | >77 | / | -3%
COC(OC)[C@@H](C)[C@H](OC)[C@@H](C)[C@H](OC)c1ccccc1 | / | / | -6%[11.4 µM] | -2%[11.4 µM]
Cc1nc2ccccn2c1-c1nnco1 | >57 | >77 | 0% | 1%
CCOC(=O)c1oc2ccc(Br)cc2c1CSc1nnc(C)s1 | >57 | >77 | ? | 32µM*
O=C(CSCc1cccc(F)c1)N1CCN(c2ccccc2)CC1 | >57 | >77 | ? | 32µM*
Cc1cccc(NC(=O)CSc2nnc(-c3ccccc3)n2N)c1 | >57 | >77 | 7% | -12%
SMILES | Bst PK mod | GBA activity | TSHR ag | HEK293 cAMP ctrl
N#CCCCSc1nnc(-c2ccc(Cl)cc2)n1-c1ccccc1 | / | / | ? | 25µM*
Cc1nc(Nc2ccc3c(c2)OCCO3)c2oc3ccccc3c2n1 | 4.3* | >77 | / | 9%
O=C(Nc1cccnc1)c1ccc(NC(=O)c2ccco2)cc1 | >57 | ? | -3% | -2%
Clc1ccccc1-c1nnc2sc(-c3ccccn3)nn12 | >57 | >77 | 6% | 10%
CC1CCN(C(=O)COC(=O)c2cc3ccccc3cc2O)CC1 | >57 | >77 | ? | 0.2µM*
Cc1ccc(C(C(=O)NCc2ccco2)N(C(=O)Cn2nnc3ccccc32)c2ccccc2)o1 (stereo unspecified) | >57 | / | 20% | 21%
COc1ccc(-n2ncc3c(NC(C)C)ncnc32)cc1 | / | / | -1% | -6%
O=C(CN(CCN1CCOCC1)C(=O)Cn1nnc(-c2ccc(F)cc2)n1)NC1CCCCC1 | >57 | / | 1% | 8%
NCC(=O)N[C@H](CO)C(=O)O | / | / | 9%[11.4 µM] | 15%[11.4 µM]
O=C(CC1NC(=O)NC1=O)Nc1cccc2ccccc12 (stereo unspecified) | >57 | >77 | 12% | 1%
